Measurements: PubChem BioAssay AID720697 (Broad Institute, 2013)
Measured potencies and affinities stand elsewhere. Records with an inconclusive call do not appear. Active and inactive are the calls of the source.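 How the source made its calls: active means signal loss with fitted half-maximal concentration at or below twice the top valid tested dose in every test run; inconclusive means runs disagree, flat 30 to 70% signal loss, or poor fit; inactive means all runs flat, opposite direction, or potency beyond limit.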

Test: general mammalian cell viability loss – inhibitor set, cherry-pick, set 2, cytotoxicity control for miR-122 modulator project, dose response (AID 720697);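 further: 0% = median of neutral control wells and -100% = MG132 positive control wells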
Details: HEK293T viability, CellTiter-Glo luminescence, 48 h; series mostly up to 26 µM

**Q.** Which outcome does the source give for CCCC(=O)Nc1ccc2c(c1)C(=O)N(C)[C@@H]1CC[C@H](CC(=O)NCc3cccc(F)c3)O[C@H]1CO2 here?
**A.** The outcome was “inactive”.

**Q.** Which outcome does the source give for CCCNC(=O)C[C@H]1CC[C@H]2[C@@H](COc3ccc(NC(=O)c4cc(F)cc(F)c4)cc3C(=O)N2C)O1 here?
**A.** Its outcome is “inactive”.

**Q.** Which outcome does the source give for COCC(=O)N1[C@H](CO)[C@@H](c2ccccc2)[C@H]1CNC(=O)c1ccccn1 here?
**A.** The outcome was “inactive”.

**Q.** With CC(C)NC(=O)Nc1ccc2c(c1)C(=O)N(C)[C@H]1CC[C@H](CC(=O)NCC(F)(F)F)O[C@H]1CO2 as the molecule, how does the outcome read?
**A.** The outcome was “inactive”.

**Q.** Which outcome does the source give for C[C@@H]1CN([C@@H](C)CO)C(=O)c2cccc(NC(=O)c3ccc(-c4nccs4)cc3)c2O[C@H]1CN(C)Cc1ccc2c(c1)OCO2 here?
**A.** Its outcome is “inactive”.

**Q.** For COCC(=O)Nc1ccc2c(c1)C(=O)N(C)[C@@H]1CC[C@@H](CC(=O)NC3CCCC3)O[C@@H]1CO2, which outcome is on record?
**A.** Its outcome is “inactive”.

**Q.** With COc1cc(NC(=O)c2c(F)c(F)c(F)c(F)c2F)c(OC)cc1Cl as the molecule, how does the outcome read?
**A.** Its outcome is “inactive”.

**Q.** Which outcome does the source give for O=C(Nc1ccc(F)cc1)N1C[C@H]2[C@@H](c3ccccc31)[C@H](CO)N2C(=O)c1ccncc1 here?
**A.** Its outcome is “inactive”.

**Q.** For CCC(=O)N(C)C[C@@H]1[C@@H](c2ccccc2)[C@H](CO)N1Cc1cccnc1, which outcome is on record?
**A.** Its outcome is “inactive”.

**Q.** With CN1C(=O)c2cc(NC(=O)c3cccs3)ccc2OC[C@@H]2O[C@@H](CC(=O)O)CC[C@@H]21 as the molecule, how does the outcome read?
**A.** Its outcome is “inactive”.

**Q.** With CC(=O)Nc1ccc2c(c1)C(=O)N(C)[C@H]1CC[C@H](CC(=O)Nc3ccccc3Cl)O[C@@H]1CO2 as the molecule, how does the outcome read?
**A.** Its outcome is “inactive”.

**Q.** Which outcome does the source give for CC(=O)N1[C@H](CN(C)S(=O)(=O)c2ccccc2)[C@H](c2ccccc2)[C@@H]1CO here?
**A.** The outcome was “inactive”.

**Q.** Which outcome does the source give for C[C@@H]1CN([C@@H](C)CO)C(=O)c2cccc(NC(=O)Nc3ccc4c(c3)OCO4)c2O[C@@H]1CN(C)Cc1ccc(Oc2ccccc2)cc1 here?
**A.** Its outcome is “inactive”.

**Q.** Which activity change, negative = cytotoxicity does the source give for N#Cc1ccc(C(=O)Nc2ccc(N3CCN(C(=O)c4ccco4)CC3)cc2)c(F)c1 here?
**A.** The activity change, negative = cytotoxicity was -30.3% [at 6 µM] (inactive).

**Q.** Which outcome does the source give for CN1C(=O)c2cc(NC(=O)c3ccc4c(c3)OCO4)ccc2OC[C@@H]2O[C@@H](CC(=O)O)CC[C@@H]21 here?
**A.** The outcome was “inactive”.

**Q.** Which outcome does the source give for CCC(=O)N(C)C[C@@H]1[C@H](c2ccc(-c3ccccc3F)cc2)[C@H](CO)N1C(C)=O here?
**A.** The outcome was “inactive”.

**Q.** With Cc1cc(C(=O)Nc2cccc(O)c2)co1 as the molecule, how does the outcome read?
**A.** The outcome was “inactive”.

**Q.** For Cc1ccc(S(=O)(=O)Nc2ccc3c(c2)C(=O)N(C)[C@@H]2CC[C@H](CC(=O)NCCc4ccncc4)O[C@@H]2CO3)cc1, which outcome is on record?
**A.** The outcome was “inactive”.

**Q.** Which outcome does the source give for C[C@@H]1CN([C@@H](C)CO)C(=O)c2cccc(NS(C)(=O)=O)c2O[C@H]1CN(C)S(=O)(=O)c1ccc(Cl)cc1 here?
**A.** The outcome was “inactive”.

**Q.** Which outcome does the source give for CNC(=O)C[C@@H]1CC[C@H]2[C@@H](COc3ccc(NC(=O)c4ccc(C(F)(F)F)cc4)cc3C(=O)N2C)O1 here?
**A.** The outcome was “inactive”.

**Q.** Which outcome does the source give for COCC(=O)N(C[C@H]1[C@H](c2ccccc2)[C@@H](CO)N1C(=O)NC(C)C)C(C)C here?
**A.** The outcome was “inactive”.

**Q.** With CNC[C@H]1Oc2cc(C#CC3CCCC3)ccc2S(=O)(=O)N([C@H](C)CO)C[C@H]1C as the molecule, how does the outcome read?
**A.** The outcome was “inactive”.

**Q.** With CCN(C[C@@H]1N[C@@H](CO)[C@@H]1c1ccc(C2=CCCC2)cc1)C(=O)c1cccnc1 as the molecule, how does the outcome read?
**A.** Its outcome is “inactive”.

**Q.** For CC(=O)N1[C@H](CN(C(=O)c2ccc(F)cc2)C(C)C)[C@@H](c2ccccc2)[C@@H]1CO, which outcome is on record?
**A.** The outcome was “inactive”.

**Q.** With CCC(=O)N1[C@@H](CO)[C@@H](c2ccccc2)[C@@H]1CN(C(C)C)S(C)(=O)=O as the molecule, how does the outcome read?
**A.** The outcome was “inactive”.

**Q.** With CC(C)C#Cc1ccc2c(c1)O[C@H](CN(C)C(=O)c1ccncc1)[C@H](C)CN([C@H](C)CO)S2(=O)=O as the molecule, how does the outcome read?
**A.** Its outcome is “inactive”.

**Q.** For CN1C(=O)c2cc(NC(=O)Nc3ccccc3F)ccc2OC[C@@H]2O[C@@H](CC(=O)NCc3ccc(-c4ccccc4)cc3)CC[C@@H]21, which outcome is on record?
**A.** The outcome was “inactive”.

**Q.** For COc1ccc(-c2cc(C3CCN(c4ccc(C(C)=O)cc4[N+](=O)[O-])CC3)[nH]n2)cc1, which outcome is on record?
**A.** The outcome was “inactive”.

**Q.** For C/C=C/c1ccc([C@@H]2[C@@H](CO)N(C(C)=O)[C@@H]2CN(CC)C(=O)CN(C)C)cc1, which outcome is on record?
**A.** Its outcome is “inactive”.

**Q.** With CN1C(=O)c2cc(NC(=O)Nc3cccc(Cl)c3)ccc2OC[C@H]2O[C@@H](CC(=O)NCCc3ccncc3)CC[C@H]21 as the molecule, how does the outcome read?
**A.** Its outcome is “inactive”.

**Q.** With NS(=O)(=O)c1ccc(Nc2nc(-c3cccnc3)cs2)cc1 as the molecule, how does the activity change, negative = cytotoxicity read?
**A.** The activity change, negative = cytotoxicity was 34% [at 6 µM] (inactive).

**Q.** For COc1ccc(OC)c(Nc2cc(C)nc3ccc(C)cc23)c1, which activity change, negative = cytotoxicity is on record?
**A.** The activity change, negative = cytotoxicity was -30% [at 6 µM] (inactive).

**Q.** Which outcome does the source give for CN1C(=O)c2cc(NC(=O)Cc3ccccc3)ccc2OC[C@H]2O[C@@H](CC(=O)NCc3ccc(Cl)cc3)CC[C@@H]21 here?
**A.** Its outcome is “inactive”.

**Q.** Which outcome does the source give for COC(=O)C[C@@H]1CC[C@H]2[C@@H](COc3ccc(NC(=O)c4ccc(F)c(F)c4)cc3C(=O)N2C)O1 here?
**A.** Its outcome is “inactive”.

**Q.** With CN1C(=O)c2cc(NC(=O)c3cccc(F)c3)ccc2OC[C@H]2O[C@H](CC(=O)NC3CCC3)CC[C@H]21 as the molecule, how does the outcome read?
**A.** The outcome was “inactive”.

**Q.** With O=C(NCCCN1CCCC1)c1ccc(CSCc2cccc(Cl)c2)o1 as the molecule, how does the outcome read?
**A.** Its outcome is “inactive”.

**Q.** For CN1C(=O)c2cc(NC(=O)c3ccccc3F)ccc2OC[C@H]2O[C@H](CC(=O)NCc3ccc4c(c3)OCO4)CC[C@@H]21, which outcome is on record?
**A.** Its outcome is “inactive”.

**Q.** With CNC(=O)C[C@@H]1CC[C@@H]2[C@H](COc3ccc(NC(=O)NC(C)C)cc3C(=O)N2C)O1 as the molecule, how does the outcome read?
**A.** Its outcome is “inactive”.

**Q.** With CN1C(=O)c2cc(NC(=O)c3ccc(C(F)(F)F)cc3)ccc2OC[C@@H]2O[C@H](CC(=O)NC3Cc4ccccc4C3)CC[C@H]21 as the molecule, how does the outcome read?
**A.** The outcome was “inactive”.
